Source: the supplement of paper PMC10849652
Of roughly 7,900 targets only a part is listed; those with a hit were picked by preference. About 0.6% of all pairs of compound and target were hits. A number with no mark means an inactive call.

compound: CC[C@@H]1C(=O)N(C)c2cnc(Nc3ccc(C(=O)N[C@H]4CC[C@H](N5CCN(CC6CC6)CC5)CC4)cc3OC)nc2N1C(C)C [volasertib]; assay: log2 fold change, soluble protein after heating vs DMSO (PISA); higher = thermal stabilisation; K562 cells, 10 uM, 30 min; active = over 0.2 and 3.5 SD of the protein, either way, in both replicates (recomputed)
Method in brief: (§1)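 Aliquots of K562 cells (2×10^6 cells/mL) treated with 10 μM compound for 30 min were heated for 3 min over 48°C-58°C. After pooling and extraction in PBS with 0.5% NP-40 at 4°C, soluble protein from a 21,000xg, 90 min spin was quantified by TMTpro 16plex LC-MS/MS with channel sums equalised. Thermal stability is expressed against control samples, from duplicates, as a log2 fold change.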

UniProt Q9UJY4, sequence (Q9UJY4 whole entry, looked up): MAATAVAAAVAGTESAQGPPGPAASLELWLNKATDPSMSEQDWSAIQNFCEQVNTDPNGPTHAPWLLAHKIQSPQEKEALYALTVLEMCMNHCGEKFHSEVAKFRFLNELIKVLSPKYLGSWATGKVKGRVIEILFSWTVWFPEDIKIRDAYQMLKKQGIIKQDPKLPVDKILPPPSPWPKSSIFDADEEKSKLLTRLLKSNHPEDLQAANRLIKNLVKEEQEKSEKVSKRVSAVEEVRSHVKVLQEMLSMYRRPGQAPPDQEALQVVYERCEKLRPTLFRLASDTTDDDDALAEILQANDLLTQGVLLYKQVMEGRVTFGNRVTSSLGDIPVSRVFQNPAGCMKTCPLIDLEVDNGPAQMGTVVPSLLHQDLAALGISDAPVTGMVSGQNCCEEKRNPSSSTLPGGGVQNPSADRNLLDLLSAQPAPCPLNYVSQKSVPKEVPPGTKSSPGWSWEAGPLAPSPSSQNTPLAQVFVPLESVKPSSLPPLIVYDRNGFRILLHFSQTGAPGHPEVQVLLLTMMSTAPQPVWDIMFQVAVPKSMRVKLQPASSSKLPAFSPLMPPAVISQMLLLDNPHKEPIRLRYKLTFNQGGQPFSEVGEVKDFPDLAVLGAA
UniProt P36969, sequence (P36969 whole entry, looked up): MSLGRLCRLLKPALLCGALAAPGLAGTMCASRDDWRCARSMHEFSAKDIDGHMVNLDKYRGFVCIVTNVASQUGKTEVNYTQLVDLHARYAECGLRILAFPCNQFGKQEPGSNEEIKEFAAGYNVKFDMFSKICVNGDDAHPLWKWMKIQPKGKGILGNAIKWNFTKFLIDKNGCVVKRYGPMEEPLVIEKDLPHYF
UniProt P39748, sequence (P39748 whole entry, looked up): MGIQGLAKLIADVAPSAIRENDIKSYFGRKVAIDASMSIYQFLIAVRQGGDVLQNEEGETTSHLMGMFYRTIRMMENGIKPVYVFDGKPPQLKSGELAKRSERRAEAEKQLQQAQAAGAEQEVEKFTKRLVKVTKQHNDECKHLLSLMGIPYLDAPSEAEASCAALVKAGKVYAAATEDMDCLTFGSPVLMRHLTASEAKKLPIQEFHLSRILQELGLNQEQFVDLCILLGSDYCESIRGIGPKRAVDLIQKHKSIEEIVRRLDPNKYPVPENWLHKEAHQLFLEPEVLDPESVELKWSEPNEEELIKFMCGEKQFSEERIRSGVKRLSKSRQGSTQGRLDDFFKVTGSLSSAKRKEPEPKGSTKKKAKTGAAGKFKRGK
UniProt Q9Y692, sequence (Q9Y692 whole entry, looked up): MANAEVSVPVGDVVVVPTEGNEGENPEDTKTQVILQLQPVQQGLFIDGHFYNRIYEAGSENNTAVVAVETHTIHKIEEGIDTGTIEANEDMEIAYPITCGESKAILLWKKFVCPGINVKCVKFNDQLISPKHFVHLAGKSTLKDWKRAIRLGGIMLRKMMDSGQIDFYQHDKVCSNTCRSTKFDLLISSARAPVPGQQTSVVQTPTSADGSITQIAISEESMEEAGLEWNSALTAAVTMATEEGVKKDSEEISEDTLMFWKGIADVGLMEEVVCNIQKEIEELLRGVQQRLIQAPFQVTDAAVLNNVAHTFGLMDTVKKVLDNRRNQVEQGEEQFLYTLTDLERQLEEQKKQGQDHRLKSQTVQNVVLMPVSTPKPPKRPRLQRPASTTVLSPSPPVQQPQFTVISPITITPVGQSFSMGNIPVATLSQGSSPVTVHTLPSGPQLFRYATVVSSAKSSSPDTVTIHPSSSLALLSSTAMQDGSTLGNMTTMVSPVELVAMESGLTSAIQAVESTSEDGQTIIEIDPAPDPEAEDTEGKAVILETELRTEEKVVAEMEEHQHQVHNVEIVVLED
UniProt O14893, sequence (O14893 whole entry, looked up): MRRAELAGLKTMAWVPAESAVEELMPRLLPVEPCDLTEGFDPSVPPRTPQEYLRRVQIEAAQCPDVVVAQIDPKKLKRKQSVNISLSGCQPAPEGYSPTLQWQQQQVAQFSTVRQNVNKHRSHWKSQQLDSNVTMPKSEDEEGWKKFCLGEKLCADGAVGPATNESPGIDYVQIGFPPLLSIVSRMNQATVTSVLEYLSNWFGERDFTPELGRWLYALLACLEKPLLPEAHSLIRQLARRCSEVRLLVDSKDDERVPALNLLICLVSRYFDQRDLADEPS
UniProt Q86VQ1, sequence (Q86VQ1 whole entry, looked up): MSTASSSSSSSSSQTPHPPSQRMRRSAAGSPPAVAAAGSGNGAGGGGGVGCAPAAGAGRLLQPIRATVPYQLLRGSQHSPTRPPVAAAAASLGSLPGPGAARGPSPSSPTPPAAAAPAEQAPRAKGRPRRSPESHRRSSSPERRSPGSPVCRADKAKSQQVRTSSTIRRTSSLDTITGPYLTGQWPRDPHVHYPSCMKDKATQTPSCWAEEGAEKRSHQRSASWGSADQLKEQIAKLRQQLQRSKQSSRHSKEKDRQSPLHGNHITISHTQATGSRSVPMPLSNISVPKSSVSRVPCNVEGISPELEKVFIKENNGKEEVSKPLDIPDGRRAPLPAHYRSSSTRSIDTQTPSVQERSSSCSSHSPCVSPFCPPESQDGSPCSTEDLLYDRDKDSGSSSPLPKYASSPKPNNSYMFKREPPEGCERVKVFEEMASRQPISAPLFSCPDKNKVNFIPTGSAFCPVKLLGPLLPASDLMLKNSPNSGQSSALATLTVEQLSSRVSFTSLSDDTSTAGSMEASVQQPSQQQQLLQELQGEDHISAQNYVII
UniProt O60725, sequence (O60725 whole entry, looked up): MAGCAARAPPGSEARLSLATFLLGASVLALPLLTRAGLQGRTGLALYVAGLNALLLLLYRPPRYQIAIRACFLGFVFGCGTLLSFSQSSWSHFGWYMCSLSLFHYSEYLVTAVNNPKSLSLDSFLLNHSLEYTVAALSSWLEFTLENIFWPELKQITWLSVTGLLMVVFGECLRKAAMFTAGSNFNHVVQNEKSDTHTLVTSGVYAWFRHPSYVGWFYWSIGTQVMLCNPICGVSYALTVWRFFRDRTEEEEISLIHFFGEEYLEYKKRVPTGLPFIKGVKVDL
UniProt P22570, sequence (P22570 whole entry, looked up): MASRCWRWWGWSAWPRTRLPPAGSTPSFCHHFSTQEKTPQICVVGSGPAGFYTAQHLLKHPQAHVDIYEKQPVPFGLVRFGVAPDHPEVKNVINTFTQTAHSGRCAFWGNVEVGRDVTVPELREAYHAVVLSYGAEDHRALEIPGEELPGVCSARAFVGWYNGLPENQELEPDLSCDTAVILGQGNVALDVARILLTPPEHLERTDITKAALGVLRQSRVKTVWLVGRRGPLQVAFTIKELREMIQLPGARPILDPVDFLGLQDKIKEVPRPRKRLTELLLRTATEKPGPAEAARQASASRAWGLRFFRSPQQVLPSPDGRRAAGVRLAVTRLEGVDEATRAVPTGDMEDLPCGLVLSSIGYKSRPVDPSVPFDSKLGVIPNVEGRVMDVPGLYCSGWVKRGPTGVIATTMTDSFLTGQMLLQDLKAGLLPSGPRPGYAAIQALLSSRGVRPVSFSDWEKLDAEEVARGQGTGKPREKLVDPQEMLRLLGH
UniProt Q13547, sequence (Q13547 whole entry, looked up): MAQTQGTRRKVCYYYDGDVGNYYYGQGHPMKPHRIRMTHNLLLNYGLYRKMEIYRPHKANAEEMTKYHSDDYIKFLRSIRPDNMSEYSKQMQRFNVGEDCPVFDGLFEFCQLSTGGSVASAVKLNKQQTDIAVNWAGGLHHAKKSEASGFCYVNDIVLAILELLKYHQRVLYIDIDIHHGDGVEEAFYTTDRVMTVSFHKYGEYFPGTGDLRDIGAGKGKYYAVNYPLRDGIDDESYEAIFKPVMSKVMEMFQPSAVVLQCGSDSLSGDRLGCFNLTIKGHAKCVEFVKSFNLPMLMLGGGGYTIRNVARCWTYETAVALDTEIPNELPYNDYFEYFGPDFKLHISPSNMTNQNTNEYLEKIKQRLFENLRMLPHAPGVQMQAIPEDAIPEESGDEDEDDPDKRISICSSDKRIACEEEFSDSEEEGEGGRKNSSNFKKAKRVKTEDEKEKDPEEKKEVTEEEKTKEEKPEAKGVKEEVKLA
UniProt P14324, sequence (P14324 whole entry, looked up): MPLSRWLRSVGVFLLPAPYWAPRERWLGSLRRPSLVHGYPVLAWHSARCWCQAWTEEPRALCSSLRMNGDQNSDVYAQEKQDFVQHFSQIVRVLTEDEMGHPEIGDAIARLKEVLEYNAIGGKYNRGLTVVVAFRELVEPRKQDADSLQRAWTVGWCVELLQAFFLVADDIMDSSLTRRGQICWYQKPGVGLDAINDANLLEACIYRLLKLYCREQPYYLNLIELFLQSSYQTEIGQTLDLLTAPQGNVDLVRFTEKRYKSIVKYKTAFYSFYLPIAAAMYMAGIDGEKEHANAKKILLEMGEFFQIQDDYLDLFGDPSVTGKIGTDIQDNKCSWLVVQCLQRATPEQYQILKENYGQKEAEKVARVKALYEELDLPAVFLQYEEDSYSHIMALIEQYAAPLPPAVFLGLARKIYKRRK
UniProt Q9NZC3, sequence (Q9NZC3 whole entry, looked up): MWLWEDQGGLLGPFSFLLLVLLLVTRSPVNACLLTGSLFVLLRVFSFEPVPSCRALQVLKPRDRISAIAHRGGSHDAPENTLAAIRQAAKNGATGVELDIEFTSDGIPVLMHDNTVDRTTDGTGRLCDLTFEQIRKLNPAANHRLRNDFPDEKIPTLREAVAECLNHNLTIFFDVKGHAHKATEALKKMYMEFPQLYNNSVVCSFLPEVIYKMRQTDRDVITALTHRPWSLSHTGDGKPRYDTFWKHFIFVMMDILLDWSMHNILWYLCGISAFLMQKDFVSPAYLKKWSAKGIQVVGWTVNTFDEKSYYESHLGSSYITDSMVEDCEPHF
UniProt Q13227, sequence (Q13227 whole entry, looked up): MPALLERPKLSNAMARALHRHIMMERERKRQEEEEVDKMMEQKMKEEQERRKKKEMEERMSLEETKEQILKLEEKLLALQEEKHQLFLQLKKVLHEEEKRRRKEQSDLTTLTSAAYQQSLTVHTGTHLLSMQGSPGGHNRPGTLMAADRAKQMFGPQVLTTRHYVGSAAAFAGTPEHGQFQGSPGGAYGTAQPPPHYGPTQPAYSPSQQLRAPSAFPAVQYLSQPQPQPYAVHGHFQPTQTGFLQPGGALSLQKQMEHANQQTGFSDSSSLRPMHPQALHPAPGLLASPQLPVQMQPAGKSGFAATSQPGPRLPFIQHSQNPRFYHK

Row | Target | log2 fold change
1 | FAT1 (UniProt Q14517) | 0.009
2 | GAB2 (UniProt Q9UQC2) | -0.009
3 | GLCCI1 (UniProt Q86VQ1) | 0.108
4 | FANCI (UniProt Q9NVI1) | -0.159
5 | GALNT11 (UniProt Q8NCW6) | -0.223 (active)
6 | FDPS (UniProt P14324) | -0.191
7 | HDAC1 (UniProt Q13547) | -0.216
8 | HDAC2 (UniProt Q92769) | -0.051
9 | HDAC7 isoform 5 (UniProt Q8WUI4) | 0.01
10 | GEMIN2 (UniProt O14893) | -0.061
11 | HPCAL1 (UniProt P37235) | -0.065
12 | FCHO1 (UniProt O14526) | -0.768 (active)
13 | HIP1R (UniProt O75146) | -0.268 (active)
14 | HADHB (UniProt P55084) | 0.462
15 | GHDC (UniProt Q8N2G8) | -0.053
16 | FEN1 (UniProt P39748) | -0.037
17 | GOPC (UniProt Q9HD26) | -0.015
18 | FDFT1 (UniProt P37268) | -0.151

Row | Target | log2 fold change
19 | GDE1 (UniProt Q9NZC3) | 0.053
20 | ICMT (UniProt O60725) | 0.138
21 | GAK (UniProt O14976) | 1.35
22 | GSTP1 (UniProt P09211) | 0.362 (active)
23 | FOXO3 (UniProt O43524) | -0.061
24 | FDXR isoform 7 (UniProt P22570) | 0.003
25 | HNRNPH2 (UniProt P55795) | -0.667 (active)
26 | GLIPR2 (UniProt Q9H4G4) | 0.163
27 | FIBP (UniProt O43427) | -0.093
28 | HNRNPC isoform 2 (UniProt P07910) | 0.276
29 | FBXO7 (UniProt Q9Y3I1) | -0.198
30 | GPS2 (UniProt Q13227) | -0.072
31 | GGA2 (UniProt Q9UJY4) | 0.059
32 | GMEB1 (UniProt Q9Y692) | -0.281 (active)
33 | FANCD2 isoform 1 (UniProt Q9BXW9) | -0.251
34 | GPX4 (UniProt P36969) | 0.016
35 | IFITM3 (UniProt Q01628) | 0.033

compound: CC[C@H](C)N1C=C(C2=C(C=C(C=C21)C3=CN=C(C=C3)N4CCNCC4)C(=O)NCC5=C(C=C(NC5=O)C)C)C; assay: as above
Method in brief: as §1

Row | Target | log2 fold change
36 | FAT1 (UniProt Q14517) | -0.048
37 | GLCCI1 (UniProt Q86VQ1) | 0.15
38 | FANCI (UniProt Q9NVI1) | 0.127
39 | GALNT11 (UniProt Q8NCW6) | 0.014
40 | FDPS (UniProt P14324) | 0.075
41 | HDAC1 (UniProt Q13547) | 0.037
42 | HDAC2 (UniProt Q92769) | 0.026
43 | HDAC7 isoform 5 (UniProt Q8WUI4) | 0.007
44 | GEMIN2 (UniProt O14893) | -0.057
45 | HPCAL1 (UniProt P37235) | -0.028
46 | FCHO1 (UniProt O14526) | 0.168
47 | HIP1R (UniProt O75146) | 0.015
48 | HADHB (UniProt P55084) | 0.123
49 | GHDC (UniProt Q8N2G8) | -0.063
50 | FEN1 (UniProt P39748) | 0.086
51 | GOPC (UniProt Q9HD26) | 0.022

Row | Target | log2 fold change
52 | FDFT1 (UniProt P37268) | -0.01
53 | GDE1 (UniProt Q9NZC3) | -0.092
54 | ICMT (UniProt O60725) | -0.027
55 | GAK (UniProt O14976) | -0.401
56 | GSTP1 (UniProt P09211) | 0.009
57 | FDXR isoform 7 (UniProt P22570) | 0.025
58 | HNRNPH2 (UniProt P55795) | 0.073
59 | HNRNPC isoform 2 (UniProt P07910) | 0.017
60 | FBXO7 (UniProt Q9Y3I1) | 0.044
61 | GPS2 (UniProt Q13227) | 0.082
62 | GGA2 (UniProt Q9UJY4) | 0.038
63 | GMEB1 (UniProt Q9Y692) | 0.039
64 | FANCD2 isoform 1 (UniProt Q9BXW9) | 0.118
65 | GPX4 (UniProt P36969) | 0.012
66 | IFITM3 (UniProt Q01628) | 0.023

compound: CC[C@H](C)[C@@H](C(=O)N[C@@H]([C@@H](C)O)C(=O)N[C@@H](CC(C)C)C(=O)[C@]1(CO1)C)NC(=O)[C@H]([C@@H](C)CC)N(C)C(=O)C [epoxomicin]; assay: as above
Method in brief: as §1

Row | Target | log2 fold change
67 | FAT1 (UniProt Q14517) | -0.05
68 | GAB2 (UniProt Q9UQC2) | 0.065
69 | GLCCI1 (UniProt Q86VQ1) | -0.022
70 | FANCI (UniProt Q9NVI1) | -0.077
71 | GALNT11 (UniProt Q8NCW6) | -0.002
72 | FDPS (UniProt P14324) | 0.028
73 | HDAC1 (UniProt Q13547) | -0.006
74 | HDAC2 (UniProt Q92769) | -0.049
75 | HDAC7 isoform 5 (UniProt Q8WUI4) | 0.016
76 | GEMIN2 (UniProt O14893) | 0.011
77 | HPCAL1 (UniProt P37235) | 0.048
78 | FCHO1 (UniProt O14526) | 0.05
79 | HIP1R (UniProt O75146) | 0.051
80 | HADHB (UniProt P55084) | 0.05
81 | GHDC (UniProt Q8N2G8) | -0.021
82 | FEN1 (UniProt P39748) | 0.109
83 | GOPC (UniProt Q9HD26) | -0.053
84 | FDFT1 (UniProt P37268) | 0.06

Row | Target | log2 fold change
85 | GDE1 (UniProt Q9NZC3) | -0.046
86 | ICMT (UniProt O60725) | -0.029
87 | GAK (UniProt O14976) | -0.046
88 | GSTP1 (UniProt P09211) | -0.025
89 | FOXO3 (UniProt O43524) | 0.007
90 | FDXR isoform 7 (UniProt P22570) | 0.059
91 | HNRNPH2 (UniProt P55795) | -0.004
92 | GLIPR2 (UniProt Q9H4G4) | -0.088
93 | FIBP (UniProt O43427) | -0.023
94 | HNRNPC isoform 2 (UniProt P07910) | -0.423
95 | FBXO7 (UniProt Q9Y3I1) | -0.012
96 | GPS2 (UniProt Q13227) | 0.016
97 | GGA2 (UniProt Q9UJY4) | -0.033
98 | GMEB1 (UniProt Q9Y692) | 0.059
99 | FANCD2 isoform 1 (UniProt Q9BXW9) | -0.307
100 | GPX4 (UniProt P36969) | 0.021
101 | IFITM3 (UniProt Q01628) | -0.007
